According to PubChem BioAssay (NCATS):
Results filed as inconclusive are left out. Calls of active or inactive are those of the source. Unless noted, the call rests on the fitted dose curve; in most records, active means well fitted curve in the direction sought with a large enough effect; inconclusive means small, poorly fitted or top-dose-only effect, or another doubt; inactive means no such curve, though single readings can be large; an effect the other way counts as inactive or inconclusive.

Tests used:
[1] = qHTS to identify inhibitors of the type 1 interferon - major histocompatibility complex class I in skeletal muscle: primary screen against the NCATS Pharmaceutical Collection (AID 1347407); details: human skeletal muscle cells, IFN-b-induced MHC-I HiBiT luminescence, 24 h; series mostly up to 45.9 µM;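 further: luminescence of HiBiT knocked into endogenous HLA-B as interferon-induced MHC class I level; on the % scale 0 is the no-effect control and ±100 the full control effect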
Method in brief: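 Immortalized human myoblasts (C25cl48) with HiBiT knocked into endogenous HLA-B*08:01 were stimulated with 4 ng/ml IFN-beta and treated with compounds (8-point, 1:5, top 46 uM final) for 24 h at 37 C; HiBiT lytic luminescence read.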

[2] = target: Protein phosphatase 1D (Homo sapiens) (UniProt O15297); assay: RapidFire Mass Spectrometry qHTS Assay for Modulators of WT P53-Induced Phosphatase 1 (WIP1) (AID 1347424); details: WIP1 dephosphorylation of phosphopeptide, RapidFire MS; series mostly up to 63 µM;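 further: amount of dephosphorylated VEPPL-S-QETFS peptide product formed by WIP1; plate controls were DMSO wells for no effect and GSK830371 inhibitor control at 10 µM for full effect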
Method in brief: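 WIP1 (10 nM final) was preincubated 1 h at room temperature with compounds in Tris-HCl pH 7.5, 30 mM MgCl2, TCEP, EGTA, BSA; 2 uM VEPPL-pS-QETFS phosphopeptide was added for 5 min, quenched with formic acid, and dephosphorylated product quantified by RapidFire MS.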

[3] = target: Protein phosphatase 1D (Homo sapiens) (UniProt O15297); assay: Rhodamine-PBP qHTS Assay for Modulators of WT P53-Induced Phosphatase 1 (WIP1) (AID 1347425); details: recombinant WIP1, Rhodamine-PBP phosphate fluorescence, real-time; series mostly up to 57.5 µM; further: % of control where 0% means no effect
Method in brief: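 Read-out: Rhodamine-PBP fluorescence (ex 525/em 598 nm) for released Pi, read each minute for 11 min after adding 10 uM VEPPL-pS-QETFS; signal taken as f1 minus pre-substrate f0. Enzyme 5 nM WIP1 with 1 hr room-temperature compound preincubation.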

[4] = Primary qHTS for inhibitors of La Crosse Virus (LACV) - induced cell death in SH-SY5Y cells (AID 1508616); details: SH-SY5Y LACV cytopathicity rescue, ATP luminescence, 6 d; series mostly up to 4.29 µM;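 further: top concentration of the series differs between compounds; 0% = infected DMSO wells and 100% = uninfected DMSO wells; higher means more rescue of cells from virus-induced death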
Method in brief: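 Protection against LACV-induced cell death is scored in SH-SY5Y cells exposed to compounds and virus (0.01 MOI) for 6 days. Data normalized to virus-infected DMSO wells and virus-free DMSO wells.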

[5] = target: Calcium and integrin-binding protein 1 (Homo sapiens) (UniProt Q99828); assay: Primary qHTS for Identification of Calcium Integrin Binding Protein 1 (CIB1) Competitor (AID 1508620); details: CIB1-GST / FITC-alphaIIb peptide fluorescence polarization; series mostly up to 114 µM;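 further: GST tagged CIB1 binding a fluorescein labelled alphaIIb integrin peptide tracer; top concentration of the series differs between compounds; on the % scale 0 is the no-effect control and ±100 the full control effect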
Method in brief: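 Fluorescence polarization competition: CIB1-GST (1 uM final) preincubated with compound 15 min at room temperature, then FITC-labeled alphaIIb peptide (100 nM final) added for another 15 min. Polarization read at Ex 480/Em 540.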

[6] = A High-Content qHTS Against Drug Library for the Identification of Small Molecules that Inhibit DYT1 Early Onset Primary Dystonia-Associated Cell Pathology (AID 1645839; calls by dose curve); details: HEK293 Flp-In EGFP-delE TorsinA, punctate imaging, 48 h; series mostly up to 46.1 µM
Method in brief: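 Readout: %pathology, the punctate EGFP-TorsinA distribution from imaging, as the primary channel and cell count as the toxicity counterscreen. HEK293 Flp-In cells expressing delE TorsinA were induced with tetracycline and treated with compound for 48 h.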

[7] = Primary qHTS for small molecule stabilizers of the endoplasmic reticulum resident proteome: Secreted ER Calcium Modulated Protein (SERCaMP) assay (AID 1508630); details: SH-SY5Y GLuc-SERCaMP (Gaussia luciferase released on ER calcium loss) secretion, thapsigargin, luminescence; series mostly up to 38.4 µM; further: on the % scale 0 is the no-effect control and ±100 the full control effect
Method in brief: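 GLuc-SERCaMP-expressing SH-SY5Y cells, pretreated 16 h with compound, are challenged with thapsigargin to empty ER calcium stores; after 4 h, coelenterazine is added directly to the medium and luminescence is imaged.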

[8] = target: Cytochrome P450 2D6 (Homo sapiens) (UniProt P10635); assay: Cytochrome P450 family 2 subfamily D member 6 (CYP2D6) small molecule antagonists: luciferase biochemical (cell-free) qHTS assay (AID 1645840; active means well fitted curve in the direction sought with a large enough effect in the repeat runs; an effect the other way counts as inactive or inconclusive; further: nearly all actives have a fitted effect of over 55% in size; further: potency means the concentration at half of the fitted maximal effect; on activity change, negative = inhibition: on the % scale 0 is the no-effect control and ±100 the full control effect); details: P450-Glo CYP2D6 enzyme, luciferin luminescence, 1 h; series mostly up to 57.4 µM
Method in brief: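 P450-Glo luminescent screen: recombinant CYP2D6 enzyme–proluciferin substrate mix preincubated with compound 10 min at room temperature, then NADPH regeneration added for 1 h at room temperature. Detection reagent added for 20 min; luciferin light read as relative luminescence units.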

Chain of Calcium and integrin-binding protein 1 (Homo sapiens) (Q99828 whole entry, looked up): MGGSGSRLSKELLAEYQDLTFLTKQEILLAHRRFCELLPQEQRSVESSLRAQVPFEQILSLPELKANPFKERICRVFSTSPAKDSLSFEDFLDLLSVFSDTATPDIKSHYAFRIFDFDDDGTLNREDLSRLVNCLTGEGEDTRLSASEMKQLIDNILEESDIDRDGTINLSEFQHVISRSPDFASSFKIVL
Chain of Cytochrome P450 2D6 (Homo sapiens) (P10635 whole entry, looked up): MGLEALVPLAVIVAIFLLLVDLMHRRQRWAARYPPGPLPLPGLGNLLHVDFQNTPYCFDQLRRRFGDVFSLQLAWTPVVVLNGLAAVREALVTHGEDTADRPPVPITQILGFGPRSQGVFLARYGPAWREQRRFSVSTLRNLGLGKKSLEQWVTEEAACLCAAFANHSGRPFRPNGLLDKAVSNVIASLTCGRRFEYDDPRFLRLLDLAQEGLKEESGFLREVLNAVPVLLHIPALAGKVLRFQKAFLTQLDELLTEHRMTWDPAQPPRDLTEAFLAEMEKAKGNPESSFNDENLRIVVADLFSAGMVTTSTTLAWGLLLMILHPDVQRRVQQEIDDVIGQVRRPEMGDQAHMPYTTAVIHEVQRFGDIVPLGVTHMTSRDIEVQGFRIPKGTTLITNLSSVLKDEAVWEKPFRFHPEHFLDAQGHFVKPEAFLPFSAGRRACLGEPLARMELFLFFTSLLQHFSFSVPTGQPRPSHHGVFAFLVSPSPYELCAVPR
Chain of Protein phosphatase 1D (Homo sapiens) (O15297 whole entry, looked up): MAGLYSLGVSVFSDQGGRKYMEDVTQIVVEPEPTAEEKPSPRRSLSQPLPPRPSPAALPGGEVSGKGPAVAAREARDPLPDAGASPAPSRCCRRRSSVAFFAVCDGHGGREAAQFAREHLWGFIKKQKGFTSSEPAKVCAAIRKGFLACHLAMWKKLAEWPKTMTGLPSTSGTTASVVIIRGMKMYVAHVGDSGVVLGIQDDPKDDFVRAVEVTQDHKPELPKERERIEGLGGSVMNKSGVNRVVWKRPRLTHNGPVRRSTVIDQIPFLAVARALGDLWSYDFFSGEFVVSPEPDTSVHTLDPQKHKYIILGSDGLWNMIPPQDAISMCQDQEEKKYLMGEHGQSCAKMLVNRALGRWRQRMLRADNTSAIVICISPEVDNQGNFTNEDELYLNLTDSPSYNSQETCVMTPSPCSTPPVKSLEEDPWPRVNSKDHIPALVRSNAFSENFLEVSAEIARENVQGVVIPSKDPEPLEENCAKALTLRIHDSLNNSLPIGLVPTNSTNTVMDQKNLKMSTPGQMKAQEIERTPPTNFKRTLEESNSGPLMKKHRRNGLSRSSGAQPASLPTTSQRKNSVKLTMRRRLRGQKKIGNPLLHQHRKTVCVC

CC(O)CCCCn1c(=O)c2c(ncn2C)n(C)c1=O (configuration not stated)
inactive: outcome [1] | outcome [2] | outcome [3] | outcome [4] | outcome [5] | Potency [6]

O=C(O)c1ccc[n+]([O-])c1
inactive: outcome [1] | outcome [2] | outcome [3] | outcome [4] | outcome [5] | outcome [7] | Potency [6] | Potency [8]

Cc1cc(C)nc(NS(=O)(=O)c2ccc(N)cc2)n1
inactive: outcome [1] | outcome [2] | outcome [3] | outcome [4] | outcome [5] | outcome [7] | Potency [6] | Potency [8]

Cc1ccc(S(=O)(=O)NC(=O)NC2CCCCCCC2)cc1
inactive: outcome [1] | outcome [2] | outcome [3] | outcome [4] | outcome [5] | outcome [7] | Potency [6] | Potency [8]

CNc1c2c(nn1C)CCCC2
inactive: outcome [1] | outcome [2] | outcome [3] | outcome [4] | outcome [5] | outcome [7] | Potency [6] | Potency [8]

CCCCCCCC(=O)OCC(COC(=O)CCCCCCC)OC(=O)CCCCCCC
inactive: outcome [1] | outcome [2] | outcome [3] | outcome [4] | outcome [5] | outcome [7] | Potency [6] | Potency [8]

Nc1c2c(nc3c1CCC3)CCCC2
inactive: outcome [1] | outcome [2] | outcome [3] | outcome [4] | outcome [5] | outcome [7] | Potency [6]
active: Potency [8] 12.3 µM

CC(=O)Nc1ccc(OCCOCCOc2ccc(NC(C)=O)cc2)cc1
inactive: outcome [1] | outcome [2] | outcome [3] | outcome [4] | outcome [5] | outcome [7] | Potency [8]

NC(=O)CC[C@@H](N)C(=O)O
inactive: outcome [1] | outcome [2] | outcome [3] | outcome [4] | outcome [5] | Potency [6]

CC(=O)[C@@]1(O)CC[C@H]2[C@@H]3C[C@H](C)C4=CC(=O)C=C[C@]4(C)[C@@]3(F)[C@@H](O)C[C@@]21C
inactive: outcome [1] | outcome [2] | outcome [3] | outcome [4] | outcome [5] | outcome [7] | Potency [6] | Potency [8]

Cc1c(C(=O)NCCO)[n+](=O)c2ccccc2n1[O-]
inactive: outcome [1] | outcome [2] | outcome [3] | outcome [4] | outcome [5] | outcome [7] | Potency [6] | Potency [8]

O=C(O)c1ccccc1C(=O)Nc1ccc(S(=O)(=O)Nc2nccs2)cc1
inactive: outcome [1] | outcome [2] | outcome [3] | outcome [4] | outcome [5] | outcome [7] | Potency [6] | Potency [8]

Nc1ccc(C(=O)Oc2ccccc2)c(O)c1
inactive: outcome [1] | outcome [2] | outcome [3] | outcome [4] | outcome [5] | outcome [7] | Potency [6] | Potency [8]

COc1ccc(C(=O)NCc2ccc(OCCN(C)C)cc2)cc1OC
inactive: outcome [1] | outcome [2] | outcome [3] | outcome [4] | outcome [5] | outcome [7] | Potency [6] | Potency [8]

Cc1c(N(C)C)c(=O)n(-c2ccccc2)n1C
inactive: outcome [1] | outcome [2] | outcome [3] | outcome [4] | outcome [5] | outcome [7] | Potency [6] | Potency [8]

OC[C@@H](O)[C@@H](O)[C@H](O)[C@H](O)CO
inactive: outcome [1] | outcome [2] | outcome [3] | outcome [4] | outcome [5] | outcome [7] | Potency [6] | Potency [8]

O=C(Cn1ccnc1[N+](=O)[O-])NCc1ccccc1
inactive: outcome [1] | outcome [2] | outcome [3] | outcome [4] | outcome [5] | outcome [7] | Potency [6] | Potency [8]

CCOC(=O)c1cccnc1
inactive: outcome [1] | outcome [2] | outcome [3] | outcome [4] | outcome [5] | outcome [7] | Potency [6] | Potency [8]

CCCCCCCCCCOc1cc2c(=O)c(C(=O)OCC)c[nH]c2cc1OCC
inactive: activity change, negative = inhibition [1] 0.347% [at 3.83 µM] | activity change, negative = inhibition [2] 14.2% [at 6.17 µM] | activity change, negative = inhibition [3] 9.27% [at 4.81 µM] | activity change [4] 5.38% [at 0.431 µM] | activity change, negative = inhibition [5] 6.25% [at 12.4 µM] | activity change, negative = inhibition [7] 2.46% [at 3.88 µM] | % pathology change, negative = correction [6] 23.7% [at 4.63 µM] | activity change, negative = inhibition [8] 3.17% [at 4.83 µM]

CNCc1ccccc1
active: Potency [8] 11 µM
inactive: outcome [1] | outcome [2] | outcome [3] | outcome [4] | outcome [5] | outcome [7] | Potency [6]

O[C@@H]1CO[C@H]2[C@@H]1OC[C@@H]2O
inactive: outcome [1] | outcome [2] | outcome [3] | outcome [4] | outcome [5] | outcome [7] | Potency [6] | Potency [8]

COCC(=O)Nc1c(I)c(C(=O)NCC(O)CO)c(I)c(C(=O)N(C)CC(O)CO)c1I (configuration not stated)
inactive: outcome [1] | outcome [2] | outcome [3] | outcome [4] | outcome [5] | outcome [7] | Potency [6] | Potency [8]

O=c1[nH]cnc2nc[nH]c12
inactive: outcome [1] | outcome [2] | outcome [3] | outcome [4] | outcome [5] | outcome [7] | Potency [6] | Potency [8]

CN1C(=O)CC(c2ccccc2)C1=O (configuration not stated)
inactive: outcome [1] | outcome [2] | outcome [3] | outcome [4] | outcome [5] | outcome [7] | Potency [6] | Potency [8]

C[N+](C)(C)CC[N+]1(C)Cc2c(Cl)c(Cl)c(Cl)c(Cl)c2C1
active: Potency [8] 1.95 µM
inactive: outcome [1] | outcome [2] | outcome [3] | outcome [4] | outcome [5] | outcome [7] | Potency [6]

O=C(O)C(S)C(S)C(=O)O (configuration not stated)
inactive: outcome [1] | outcome [2] | outcome [3] | outcome [4] | outcome [5] | Potency [6] | Potency [8]
